AHR activator: AHR activators, primary screen, cell-based, luminescence, luciferase reporter, human | Aryl hydrocarbon receptor (Homo sapiens), P35869 | AHR-responsive luciferase reporter cells | activation, % at 5 µM | 320,000 tested, 2.5% active; in the data active = activation above about 47%
Target sequence (P35869 whole entry, looked up): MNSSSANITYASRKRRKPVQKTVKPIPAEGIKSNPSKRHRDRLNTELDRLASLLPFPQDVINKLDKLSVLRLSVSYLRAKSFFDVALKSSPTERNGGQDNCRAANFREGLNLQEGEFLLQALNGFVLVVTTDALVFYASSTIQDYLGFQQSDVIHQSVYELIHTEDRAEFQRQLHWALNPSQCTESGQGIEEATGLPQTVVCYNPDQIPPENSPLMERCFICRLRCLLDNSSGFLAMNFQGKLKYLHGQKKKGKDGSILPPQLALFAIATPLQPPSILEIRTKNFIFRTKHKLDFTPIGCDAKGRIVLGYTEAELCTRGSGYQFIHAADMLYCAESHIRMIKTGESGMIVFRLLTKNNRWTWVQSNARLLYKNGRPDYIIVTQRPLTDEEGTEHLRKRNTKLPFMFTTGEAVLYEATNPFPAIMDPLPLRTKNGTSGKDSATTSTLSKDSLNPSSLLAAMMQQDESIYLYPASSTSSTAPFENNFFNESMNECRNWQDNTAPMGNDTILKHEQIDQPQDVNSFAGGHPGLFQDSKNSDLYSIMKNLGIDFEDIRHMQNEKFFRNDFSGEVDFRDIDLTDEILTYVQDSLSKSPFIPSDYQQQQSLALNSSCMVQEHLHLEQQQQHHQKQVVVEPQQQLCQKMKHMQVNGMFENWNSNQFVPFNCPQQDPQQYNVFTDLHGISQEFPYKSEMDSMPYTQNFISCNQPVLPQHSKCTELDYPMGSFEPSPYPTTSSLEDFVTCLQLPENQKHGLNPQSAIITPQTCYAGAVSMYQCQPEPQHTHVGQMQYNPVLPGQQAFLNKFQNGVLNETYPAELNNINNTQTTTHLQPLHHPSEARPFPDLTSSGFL
Mot1-301 SUMO: yeast Mot1-301 growth rescue at high temperature, primary screen, SUMOylation pathway inhibitor project, S. cerevisiae, ATP luminescence, 38.5C; S. cerevisiae Mot1-301 growth rescue; percent above DMSO median, 100 means doubled; growth rescue, % at 18.8 µM; 320,000 tested, 1% active; AID 2716, 2010;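 active = every valid replicate shows activation above 250% relative to neutral control wells; inactive = the rest, any valid replicate at or below 250%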
Efflux pump mplx: inhibitors of Candida efflux pumps in yeast, primary screen, S. cerevisiae, Nile Red, multiplex | S. cerevisiae Candida pump triplex | inhibition, % at 10 µM | 330,000 tested, 0.44% active;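 active = plate passing quality check with inhibition over a set limit, or well fluorescence over plate mean plus 4 SD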;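 note: Nile Red retained in pooled yeast measured as flow cytometry median fluorescence; higher means more Nile Red kept so more efflux inhibition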
ALR H2O2 inh: inhibitors of human ALR sulfhydryl oxidase, primary screen, biochemical, H2O2 detection, HRP-luminol luminescence, single point; FAD-linked sulfhydryl oxidase ALR (Homo sapiens), P55789; purified ALR, DTT oxidation; inhibition, % (no concentration beside the values); 290,000 tested, 3.8% active; AID 485317, 2010;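 active = mean replicate inhibition above about 79%, with every replicate also reaching it, limit read from the data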
A1 inh: caspase 3/7 activation in MEF A1-2A-BIM cells, primary screen, A1 inhibitor project, cell-based, luminescence, HTS; Caspase-Glo 3/7 luminescence, 3 h; percent of clofoctol response, vehicle zero; caspase activation, % (test concentration not listed); 330,000 tested, 0.066% active;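 active = over half of replicate activation scores above 10%, or exactly half above 10 with the replicate mean above 10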
VLA-4 inh: inhibition in human VLA-4 binding assay, primary screen, VLA-4 allosteric modulator project, MLPCN library, flow cytometry, VLA-4 expressing cells. Integrin alpha-4 (Homo sapiens), P13612. ligand binding flow cytometry. inhibition, % (about 7 µM as worked out from the volumes in the protocol). 330,000 tested, 0.2% active; in the data active = inhibition above about 50%
Yeast cmpd fluor: flagged as fluorescent in efflux inhibitor counter-screen; S. cerevisiae AD/pABC3, compound fluorescence, flow cytometry; fluorescence ratio to DMSO, % at 10 µM; shares compounds with Efflux pump mplx; 1,700 tested, 4% active; AID 588517;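 active = fluorescence ratio to DMSO above its plate's cutoff, the plate mean ratio plus 5 SD, cut at about 210% in these data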;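 note: unstained yeast with no Nile Red so the signal is compound autofluorescence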
Mdr1 pump inh: inhibitors of Candida albicans Mdr1 efflux, confirmation, flow cytometry, singleplex, Cherry Pick1 set; shares compounds with Efflux pump mplx; inhibition, % at 10 µM; S. cerevisiae AD/CaMDR1, Nile Red efflux; 1,700 tested, 1% active; in the data active = inhibition above about 26%;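 note: higher means more Nile Red retained so more efflux inhibition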
CaCdr2 efflux inh: inhibitors of Candida albicans Cdr2 efflux pump, confirmation, S. cerevisiae AD/CaCDR2, flow cytometry, cherry pick 1, singleplex; shares compounds with Efflux pump mplx; Nile Red retention; Nile Red retention ratio vs DMSO, % at 10 µM; 1,700 tested, 4% active; in the data active = Nile Red retention ratio vs DMSO above about 190%;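 note: higher ratio means more blocking of Cdr2 efflux of the dye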
Cdr1 pump inh: inhibitors of Candida albicans Cdr1 efflux pump, confirmation, S. cerevisiae AD/CaCDR1, flow cytometry, cherry pick 1, singleplex. shares compounds with Efflux pump mplx. Nile Red efflux. inhibition, % at 10 µM. 1,700 tested, 1% active. AID 588522, 2011;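 active = inhibition above the screen-wide mean plus twice its standard deviation, cut at about 32% in these data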
Each line names hits and unclear results; the compound was inactive in the other large screens (follow-up assays come after a bar, where shown). Hits are enriched below; roughly 7.2% of the tested compounds scored in any of these assays.

O=C(CN1C(=O)CCSc2ccccc21)Nc1ccc(F)cc1	none | Yeast cmpd fluor inactive | Mdr1 pump inh inactive | CaCdr2 efflux inh inactive | Cdr1 pump inh inactive
S=c1nc(-c2ccc(Br)cc2)[nH]c2ccccc12	none
COc1ccc(C2c3ccc4ccccc4c3Oc3ncn(CCN4CCOCC4)c(=N)c32)cc1OC (centres undefined)	none
O=C1CCCC(=O)C1=C1SCCCS1	Efflux pump mplx 6.5 | Yeast cmpd fluor inactive | Mdr1 pump inh inactive | CaCdr2 efflux inh inactive | Cdr1 pump inh inactive
Cc1ccc2c(c1)C(=O)N1[C@H]3c4cc(Cl)ccc4OC[C@@H]3[C@H](c3ccccc3)[C@]1(C)C(=O)N2	none | Yeast cmpd fluor inactive | Mdr1 pump inh inactive | CaCdr2 efflux inh inactive | Cdr1 pump inh inactive
CC1CC(=O)N(CC(=O)Nc2ccc3c(c2)OCO3)c2ccccc2S1 (centres undefined)	none | Yeast cmpd fluor inactive | Mdr1 pump inh inactive | CaCdr2 efflux inh inactive | Cdr1 pump inh inactive
Cc1cc(C)n2c(SCC(=O)N(C)C3CCS(=O)(=O)C3)nnc2n1 (centres undefined)	Efflux pump mplx 0.6 | Yeast cmpd fluor inactive | Mdr1 pump inh inactive | CaCdr2 efflux inh inactive | Cdr1 pump inh inactive
O=C1c2cc(Cl)ccc2OC2(CCNCC2)C12CC(c1ccccc1)=NO2 (centres undefined)	none (no result: ALR H2O2 inh) | Yeast cmpd fluor inactive | Mdr1 pump inh inactive | CaCdr2 efflux inh inactive | Cdr1 pump inh inactive
CCOc1ccc(NC(=O)NC2CCCc3ccccc32)cc1 (centres undefined)	Efflux pump mplx 6.5 | Yeast cmpd fluor inactive | Mdr1 pump inh inactive | CaCdr2 efflux inh inactive | Cdr1 pump inh inactive
CC(=O)CCSc1nnc(-c2cccc(S(=O)(=O)N3CCOCC3)c2)o1	none
CC(=O)c1c(C(C)=O)c(C)n(C(c2ccccc2)c2ccccc2)c1C	none
CCc1ccc(-n2c(=O)c3ccccc3n(CC(=O)NCc3ccco3)c2=O)cc1	Efflux pump mplx 0.8 | Yeast cmpd fluor inactive | Mdr1 pump inh inactive | CaCdr2 efflux inh inactive | Cdr1 pump inh inactive
CCOc1cc(/C=C2\SC(=Nc3ccccc3)N(c3ccccc3)C2=O)ccc1OCC(=O)O	Efflux pump mplx 6.4 | Yeast cmpd fluor inactive | Mdr1 pump inh inactive | CaCdr2 efflux inh inactive | Cdr1 pump inh inactive
Cn1c(-c2ccc(F)cc2)cnc1NCc1cccc(F)c1	none (no result: ALR H2O2 inh)
CN(C)CC/C=C1/c2ccccc2Sc2ccc(Cl)cc21	none | Yeast cmpd fluor inactive | Mdr1 pump inh inactive | CaCdr2 efflux inh inactive | Cdr1 pump inh inactive
CC1Cc2ccccc2N1S(=O)(=O)c1cccc(C(=O)N2CCN(c3ncccn3)CC2)c1 (centres undefined)	Efflux pump mplx 0.9 | Yeast cmpd fluor inactive | Mdr1 pump inh inactive | CaCdr2 efflux inh inactive | Cdr1 pump inh inactive
N#C/C(=C\c1ccco1)c1nc2ccccc2s1	none | Yeast cmpd fluor inactive | Mdr1 pump inh inactive | CaCdr2 efflux inh inactive | Cdr1 pump inh inactive
Cc1ccc2c(c1)C(=O)N1[C@H]3c4cc(C)ccc4OC[C@@H]3[C@H](c3ccccc3)[C@]1(C)C(=O)N2	none
Cc1ccc(C(=O)Nc2c(C)cc(C)c3cccnc23)cc1	none (no result: ALR H2O2 inh)
O=C(COc1coc(CN2CCN(c3ccccc3)CC2)cc1=O)NC1CCCC1	none
CC(=O)c1ccccc1NC(=O)Cn1c(=O)cnc2ccccc21	none
CC(C)c1ccccc1NC(=S)N(C)C	none
CCOC(=O)c1c(O)c2cccc3c2n(c1=O)CC3	none | Yeast cmpd fluor inactive | Mdr1 pump inh inactive | CaCdr2 efflux inh inactive | Cdr1 pump inh inactive
CC(/C=N/n1c(-c2ccc(Cl)cc2)n[nH]c1=S)=C\c1ccco1	none
Cc1cc(NC(=O)/C=C/c2ccc(Cl)cc2)no1	none
Cc1cccc(NC(=O)C2CC(O)CN2C(=O)OCc2ccccc2)c1 (centres undefined)	none
CCOC(=O)c1c(-c2ccccc2)csc1NC(=O)c1cc(-c2ccccc2OC)on1	Efflux pump mplx 0.7 | Yeast cmpd fluor inactive | Mdr1 pump inh inactive | CaCdr2 efflux inh inactive | Cdr1 pump inh inactive
COc1cccc(/C=N/NC(=O)COc2cccc3cccnc23)c1O	none
CCCc1cc(=O)oc2cc(OCC(=O)NC3CC(C)(C)NC(C)(C)C3)ccc12	none
CC(C)n1c(N2CCN(CC(=O)NCc3cccs3)CC2)nc2ccccc21	Efflux pump mplx 1.5 | Yeast cmpd fluor inactive | Mdr1 pump inh inactive | CaCdr2 efflux inh inactive | Cdr1 pump inh inactive
COc1cc(C)ccc1OCC(=O)Nc1nnc(C2CC2)s1	none | Yeast cmpd fluor inactive | Mdr1 pump inh inactive | CaCdr2 efflux inh inactive | Cdr1 pump inh inactive
COc1ccc(C(C)n2c(C)c3c(C)nnc(C)c3c2C)cc1 (centres undefined)	Efflux pump mplx 6.7 | Yeast cmpd fluor inactive | Mdr1 pump inh inactive | CaCdr2 efflux inh inactive | Cdr1 pump inh inactive
O=C(COc1ccc(Br)cc1F)Nc1nnc(C2CC2)s1	none | Yeast cmpd fluor inactive | Mdr1 pump inh inactive | CaCdr2 efflux inh inactive | Cdr1 pump inh inactive
CC(C)C(=O)N1CCC2(CC1)Oc1ccc(Cl)cc1C(=O)C21CC(c2ccc(Cl)cc2)=NO1 (centres undefined)	none | Yeast cmpd fluor inactive | Mdr1 pump inh inactive | CaCdr2 efflux inh inactive | Cdr1 pump inh inactive
S=C(Nc1ccc(Br)cc1)N1CCN(c2ccccn2)CC1	none
Cc1ccccc1OCC(=O)Nc1nnc(C2CCCCC2)s1	none (no result: ALR H2O2 inh) | Yeast cmpd fluor inactive | Mdr1 pump inh inactive | CaCdr2 efflux inh inactive | Cdr1 pump inh inactive
Cc1ccc([C@@H]2[C@@H]3C(=O)N(C)C(=O)[C@@H]3[C@@H]3C(=O)Nc4ccccc4C(=O)N23)cc1	Efflux pump mplx 0.6 | Yeast cmpd fluor inactive | Mdr1 pump inh inactive | CaCdr2 efflux inh inactive | Cdr1 pump inh inactive
CCOc1ccc(C(=O)Nc2cccc(-c3cc4ccccc4oc3=O)c2)cc1[N+](=O)[O-]	Efflux pump mplx 1.0 | Yeast cmpd fluor inactive | Mdr1 pump inh inactive | CaCdr2 efflux inh inactive | Cdr1 pump inh inactive

Screens from PubChem.
